Screening data: PubChem BioAssay, University of Kansas High Throughput Screening Laboratory
Shown are actives, neighbours in structure and some others; about 3.5% of the full set was active somewhere.
mHTT-CaM PPI inh – mHTT-calmodulin interaction abrogation | inhibition, % at 15 µM | AlphaScreen His-mHTT/GST-CaM binding, luminescence | hit rate 3.6% among 190,000 | AID 1671202;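 also: 0% = both proteins with DMSO and 100% = one protein alone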
Target sequence (P42858 whole entry, looked up, stated change not applied): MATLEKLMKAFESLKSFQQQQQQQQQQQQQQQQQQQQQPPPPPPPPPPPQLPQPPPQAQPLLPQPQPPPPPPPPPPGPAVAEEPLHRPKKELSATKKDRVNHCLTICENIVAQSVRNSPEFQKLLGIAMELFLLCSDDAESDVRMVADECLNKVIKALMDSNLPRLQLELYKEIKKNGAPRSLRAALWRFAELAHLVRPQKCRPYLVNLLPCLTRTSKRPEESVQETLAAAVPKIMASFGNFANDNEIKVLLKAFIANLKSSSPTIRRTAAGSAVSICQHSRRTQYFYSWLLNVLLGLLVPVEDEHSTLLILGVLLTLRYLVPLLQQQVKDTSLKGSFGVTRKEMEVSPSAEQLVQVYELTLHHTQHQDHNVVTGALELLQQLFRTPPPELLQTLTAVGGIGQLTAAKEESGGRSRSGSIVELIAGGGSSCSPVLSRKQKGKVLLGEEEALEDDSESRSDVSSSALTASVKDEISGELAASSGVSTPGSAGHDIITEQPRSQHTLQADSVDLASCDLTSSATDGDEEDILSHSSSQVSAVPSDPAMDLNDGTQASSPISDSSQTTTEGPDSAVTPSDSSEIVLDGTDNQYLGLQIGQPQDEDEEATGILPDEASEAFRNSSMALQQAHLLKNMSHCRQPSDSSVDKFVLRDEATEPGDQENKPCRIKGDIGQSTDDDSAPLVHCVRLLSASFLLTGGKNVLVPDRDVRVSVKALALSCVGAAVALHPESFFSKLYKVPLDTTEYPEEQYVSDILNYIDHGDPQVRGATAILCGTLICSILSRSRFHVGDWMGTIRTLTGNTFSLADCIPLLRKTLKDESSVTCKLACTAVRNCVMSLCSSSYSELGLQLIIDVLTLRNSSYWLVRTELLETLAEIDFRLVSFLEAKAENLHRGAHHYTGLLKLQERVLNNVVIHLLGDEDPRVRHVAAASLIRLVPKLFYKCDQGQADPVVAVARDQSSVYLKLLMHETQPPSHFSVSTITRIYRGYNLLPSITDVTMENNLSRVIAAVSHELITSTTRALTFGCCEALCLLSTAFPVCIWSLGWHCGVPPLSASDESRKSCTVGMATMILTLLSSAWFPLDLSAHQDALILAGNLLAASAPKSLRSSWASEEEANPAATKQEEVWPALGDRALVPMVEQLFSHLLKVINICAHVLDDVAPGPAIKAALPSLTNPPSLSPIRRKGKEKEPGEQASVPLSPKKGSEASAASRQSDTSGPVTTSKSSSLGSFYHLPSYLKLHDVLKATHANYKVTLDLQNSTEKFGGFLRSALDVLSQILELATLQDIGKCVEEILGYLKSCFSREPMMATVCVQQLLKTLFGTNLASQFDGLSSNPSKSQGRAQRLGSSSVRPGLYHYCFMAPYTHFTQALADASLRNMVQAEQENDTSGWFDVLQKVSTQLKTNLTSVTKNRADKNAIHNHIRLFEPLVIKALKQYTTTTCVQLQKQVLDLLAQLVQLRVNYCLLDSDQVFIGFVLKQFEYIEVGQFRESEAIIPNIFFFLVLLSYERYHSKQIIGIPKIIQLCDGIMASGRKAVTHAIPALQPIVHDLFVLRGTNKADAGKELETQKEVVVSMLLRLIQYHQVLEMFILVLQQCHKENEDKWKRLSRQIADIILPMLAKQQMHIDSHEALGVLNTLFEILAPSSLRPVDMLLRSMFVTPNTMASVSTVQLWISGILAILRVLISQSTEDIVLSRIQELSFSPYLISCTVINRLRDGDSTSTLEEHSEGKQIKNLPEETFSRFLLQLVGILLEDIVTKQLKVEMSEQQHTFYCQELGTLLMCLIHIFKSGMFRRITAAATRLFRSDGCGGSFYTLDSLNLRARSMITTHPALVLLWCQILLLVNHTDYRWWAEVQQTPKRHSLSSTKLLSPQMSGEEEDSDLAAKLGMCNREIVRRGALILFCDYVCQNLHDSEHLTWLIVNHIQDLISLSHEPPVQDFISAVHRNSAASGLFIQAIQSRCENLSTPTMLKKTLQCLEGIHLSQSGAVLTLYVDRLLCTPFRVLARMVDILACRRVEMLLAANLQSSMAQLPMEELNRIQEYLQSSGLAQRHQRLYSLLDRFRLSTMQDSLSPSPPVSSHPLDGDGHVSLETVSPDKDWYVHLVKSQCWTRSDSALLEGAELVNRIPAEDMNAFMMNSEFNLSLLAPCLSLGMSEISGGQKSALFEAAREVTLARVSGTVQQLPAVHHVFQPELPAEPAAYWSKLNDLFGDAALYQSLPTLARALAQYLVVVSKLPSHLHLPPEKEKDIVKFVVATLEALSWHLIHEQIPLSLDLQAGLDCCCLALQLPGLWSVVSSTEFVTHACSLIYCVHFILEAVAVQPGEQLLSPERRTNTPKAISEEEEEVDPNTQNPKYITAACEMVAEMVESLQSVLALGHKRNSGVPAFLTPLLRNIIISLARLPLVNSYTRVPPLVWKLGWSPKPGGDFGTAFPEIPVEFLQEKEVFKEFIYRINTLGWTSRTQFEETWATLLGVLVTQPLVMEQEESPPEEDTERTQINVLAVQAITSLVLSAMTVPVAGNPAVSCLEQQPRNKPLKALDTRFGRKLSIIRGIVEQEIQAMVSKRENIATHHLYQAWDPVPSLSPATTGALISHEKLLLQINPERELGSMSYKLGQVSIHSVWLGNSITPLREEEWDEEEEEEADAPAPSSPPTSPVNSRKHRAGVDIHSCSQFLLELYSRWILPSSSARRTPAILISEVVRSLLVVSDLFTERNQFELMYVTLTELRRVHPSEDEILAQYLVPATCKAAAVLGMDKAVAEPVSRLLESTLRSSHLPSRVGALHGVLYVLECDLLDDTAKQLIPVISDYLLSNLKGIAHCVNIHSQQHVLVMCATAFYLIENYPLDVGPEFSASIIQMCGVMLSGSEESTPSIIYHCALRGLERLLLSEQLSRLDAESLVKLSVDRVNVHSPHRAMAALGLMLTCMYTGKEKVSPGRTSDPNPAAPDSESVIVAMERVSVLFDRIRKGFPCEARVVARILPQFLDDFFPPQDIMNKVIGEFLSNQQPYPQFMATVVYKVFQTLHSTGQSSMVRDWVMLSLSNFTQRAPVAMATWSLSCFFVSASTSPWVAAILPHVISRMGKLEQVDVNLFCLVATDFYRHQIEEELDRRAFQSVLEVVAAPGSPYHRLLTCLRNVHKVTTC
Pf apPOL inh – Pf-apPOL DNA polymerase inhibition; Recombinant Pf-apPOL, molecular beacon fluorescence, 1.5 h; inhibition, % at 10 µM; hit rate 0.25% among 210,000; AID 1794808
Active calls of the source: *; nt = no result given; ! = not active in a repeat. Rule as the data show it: active = inhibition above about 50%; inactive = the rest.

SMILES	mHTT-CaM PPI inh	Pf apPOL inh
COc1ccc(C(=O)NCCc2nc3ccccc3n2Cc2ccccc2F)cc1OC	32.0	3.2
COc1ccc(OC)c(Nc2ncc3c(n2)CCN(Cc2ccc(OC)cc2OC)C3)c1	90.8*	-3.0
Cc1cc(C)n(CC(=O)N2CCC(c3nc(-c4ccncc4)no3)C2)n1 (configuration not stated)	2.8	-4.9
Cc1ccccc1Nc1nccc(C2CCCN(C(=O)Cc3cccs3)C2)n1 (configuration not stated)	10.4	-2.9
O=S(=O)(Cc1nc(-c2cccc(C(F)(F)F)c2)no1)c1ccc(Cl)cc1	-24.7	-0.8
Cc1nc2ccccn2c1-c1csc(Nc2ccc(N)cc2)n1	62.8*	1.3
CC(C)(C)[C@H]1CCC(=O)N([C@H](COc2ccccc2)Cc2ccccc2)CC1	63.7*	8.7
CC(=O)N(C1=C(Nc2ccccc2)C(=O)c2ccccc2C1=O)c1ccccc1	54.6*	-3.1
Cc1cc(C)c(S(=O)(=O)N=C2C=CC(=O)C=C2)cc1C	30.0	5.9
CCc1ccc2cc(-c3ccc(Cl)cc3)cn2c1	59.0*	-1.6
CC(=O)C1=C(C)NC(SCC(=O)c2ccc([N+](=O)[O-])cc2)=C(C#N)C1c1ccccc1 (configuration not stated)	59.4*	-4.0
CCN1CCN(CCNC(=O)c2ccnc(N3CCNC(c4ccccc4)C3)c2)CC1 (configuration not stated)	1.1	-4.0
O=C1CCCC2=C1C(c1cc([N+](=O)[O-])ccc1O)C1=C(N2)c2ccccc2C1=O (configuration not stated)	56.0*	3.8
Cc1cc(C)cc(NCc2cc3c(cc2[N+](=O)[O-])OCO3)c1	67.5*	-6.5
O=C(CSc1cc(N2CCCCC2)ncn1)NCc1ccco1	-11.7	-7.4
COc1ccccc1N1CCN(Cc2ccc(Br)o2)CC1	0.5	84.8*
CCCCC(C(=O)O)N1C(=O)C(=Cc2ccco2)SC1=S (configuration not stated)	29.2	52.3*
O=C(Nc1nc(-c2ccccn2)cs1)c1nc2ccccc2s1	100.0*	-75.8
O=C(Nc1cc(Cl)cc(Cl)c1)c1ccc(F)c(S(=O)(=O)NCCc2ccccc2)c1	40.0	38.9
O=C(c1ccc2c(c1)OCO2)N1CCC(c2nc(C3CC3)n[nH]2)CC1	0.0	4.0
COCCN=C1Nc2ccccc2NC12CCCN(C(=O)Cc1c[nH]c3ccccc13)C2 (configuration not stated)	33.3	-7.4
COc1ccc(C=Nc2ccc3ncccc3c2)cc1	31.0	-1.6
Cn1cc(CC(=O)NCc2cccc(F)c2)c2cccnc21	-9.5	2.1
CCN1c2cc(C)ccc2-n2cccc2C12CCN(C(=O)NC(C)C(=O)OC)CC2 (configuration not stated)	67.7*	-2.0
CCN(CC)CCNC(=O)c1cc2cc(NC(C)=O)ccc2[nH]1	-4.0	-0.6
SMILES	mHTT-CaM PPI inh	Pf apPOL inh
Cc1cccc(C2=N/C(=C\c3ccc(C)o3)C(=O)O2)c1	2.0	-0.6
CC(NC(=O)CCN1CCOCC1)c1ccc(Br)cc1 (configuration not stated)	-1.3	-8.9
Cc1nc2c(C(=O)NC3CCCC3)c[nH]n2c(=O)c1Cc1ccc(Cl)cc1	55.0*	8.8
COc1ccc(C2CN(S(=O)(=O)c3ccc(F)c(C)c3)CCN2C)cc1 (configuration not stated)	4.8	-1.6
COc1cccc2c1Oc1[nH]c(-c3ccc(OC)c(OC)c3OC)nc(=S)c1C2	7.7	0.0
O=C(c1cc(C2CC2)on1)N1CCCCC1	-3.9	-1.6
COc1ccc(C2C=C(c3cccc(Br)c3)Nc3ncnn32)c(OC)c1 (configuration not stated)	45.0	-8.5
Nc1nc(-c2ccc(F)cc2F)cs1	9.1	0.6
C=CCn1c2ccccc2c2nnc(SCC(=O)Nc3nnc(CCC)s3)nc21	-5.8	-6.6
COc1ccc(C2=N/C(=C\c3ccccc3Cl)C(=O)O2)c(Br)c1	-3.0	-6.4
O=C(CC1CCCC1)N1CCC2(C1)NCc1ccccc1NC2=NC1CCCC1 (configuration not stated)	11.4	-1.2
Cc1ccc(C2CC(c3ccccc3)n3ncnc3N2)cc1 (configuration not stated)	-6.4	-2.5
CCc1ccc2c(c1)C1(NN=C(c3ccccc3O)S1)C(=O)N2 (configuration not stated)	100.0*	-2.1
CSc1nnc(-c2ccco2)c(-c2ccco2)n1	31.0	-4.6
CNC(=O)Nc1ccc(C2(C(=O)N3CCN(c4ccccc4F)CC3)CCC2)cc1	12.3	0.2
O=C(NCCCn1ccnc1)C(=O)NCc1ccc(F)cc1	70.2*	-5.8
CC1CCC(Br)(C(C)C)C(=O)/C1=C/c1cccc([N+](=O)[O-])c1 (configuration not stated)	41.0	-2.5
CCOc1ccc2c(c1)OC(=Cc1ccc3c(c1)OCO3)C2=O	-5.6	2.6
COc1cc(/C=C(\C#N)c2nc3ccccc3[nH]2)cc(Br)c1O	1.0	8.3
CC(C)C1C(=O)N(Cc2cn(CC3CCCCC3)nn2)CCS(=O)(=O)N1Cc1ccc(-c2ccc(F)nc2)cc1 (configuration not stated)	24.8	-0.3
O=C(CC1Sc2ccccc2NC1=O)NNC(=O)c1cc(C(F)(F)F)cc(C(F)(F)F)c1 (configuration not stated)	nt	58.4*
COc1cc(/C=C2\C(=O)NN(c3ccc(C)c(Cl)c3)C2=O)ccc1O	25.0	-4.7
Cc1nc(C)c(-c2ccc(SCC(=O)c3ccc([N+](=O)[O-])cc3)nn2)s1	20.9	2.2
N#CC1=C(S)N[C@H](c2cccnc2)[C@@](C#N)(C(N)=S)[C@H]1c1cccnc1	30.6	nt
CC(C)C[C@@H](COCc1cccc(C(F)(F)F)c1)N1CCN(C(=O)c2ccc(C(F)(F)F)cc2)CCC1=O	89.2*	-0.4
SMILES	mHTT-CaM PPI inh	Pf apPOL inh
COc1cccc2c1OC1(CCCCC1)N1N=C(c3cccs3)CC21 (configuration not stated)	43.0	-23.9
COc1ccccc1C1CC(c2ccc(F)cc2)=NN1C(=O)CN1CCC(C)CC1 (configuration not stated)	93.4*	-3.5
CN(C)c1ccc([N+](=O)[O-])cc1/C=C1\C(=O)NN(c2ccc(F)cc2)C1=O	10.0	6.0
O=[N+]([O-])c1ccc(N2CCN(S(=O)(=O)c3ccccc3)CC2)cc1SCc1ccco1	98.3*	-8.9
CC(=O)N1CCc2cc(Br)cc(S(=O)(=O)Nc3ccc(Cl)cc3)c21	38.0	-4.3
CCc1ccc(N2COc3cc4c(cc3C2)OCO4)cc1	10.0	-7.0
CC(C)CC(NC(=O)Cc1ccsc1)C(=O)NN=Cc1cccs1 (configuration not stated)	nt	-1.7
COc1ccc(CC(=O)N2CCN(c3cccc(Cl)c3)CC2)cc1	-9.6	-4.9
COc1ccc(-n2nc3c(c2NC(=O)/C=C/c2ccccc2)CSC3)cc1	52.0*	-1.3
CC1(C(=O)NCc2ccccc2)CCCN(S(=O)(=O)c2ccccc2)C1 (configuration not stated)	-7.5	5.3
Cc1ccc(-c2nc(C(=O)NCc3ccccc3Cl)cs2)n1C	59.3*	0.2
CCN1c2cc(C)ccc2-n2cccc2C12CCN(C(=O)Nc1ccccc1Cl)CC2	26.4	0.8
O=C(Nc1nnc(-c2ccco2)o1)C1c2ccccc2Oc2ccccc21	-0.7	7.5
O=C(COc1ncnc2cc(Cl)ccc12)NNC(=O)c1cccc2ccccc12	nt	-6.4
Cc1nnsc1C(=O)Nc1ccc(CC(=O)NCc2cccs2)cc1	-12.2	3.3
O=C1OC2(CCCC2)OC(=O)C1=Cc1c[nH]c2ccccc12	7.0	-16.1
CSc1ccc(CCN2C(=O)CCC2(C)C(=O)NCCC(C)C)cc1 (configuration not stated)	3.6	-1.3
O=C(NCc1cc(-c2ccc3c(c2)OCO3)on1)C1c2ccccc2Oc2ccccc21	-10.2	-5.0
O=C1C2CCCCC2C(=O)N1c1ccc(F)c([N+](=O)[O-])c1 (configuration not stated)	-4.0	-1.6
